The list is not random: actives were taken first. Their share in the collection is about 1.8%.
Mcl1 Noxa PPI = Mcl-1/Noxa interaction inhibition; Q07820; TR-FRET Mcl-1/Noxa peptide binding, 2 h; inhibition, % at 21.7 µM; 220,000 tested, 1.5% active; AID 1022;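 active = compounds that cut the protein-peptide binding signal by more than 50% relative to plate controls in a single-dose test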;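 also: His-tagged Mcl-1 with rhodamine Noxa BH3 peptide and terbium anti-His antibody; 0% = Mcl-1 plus Noxa peptide wells and 100% = peptide-only wells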
Mcl1-Bid inh = disrupts binding of human Mcl-1 to Bid peptide | Q07820 | TR-FRET Mcl-1/Bid-Dy647 peptide binding, 1536-well | inhibition, % at 21.7 µM | 220,000 tested, 0.97% active;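 active = compounds that cut the binding signal by more than half at the single screening dose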;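 also: His-tagged Mcl-1 with europium anti-His antibody binding Bid BH3 peptide; 0% = Mcl-1 plus peptide wells and 100% = peptide-only wells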
NOD2 RIPK2 PPI = NOD2-RIPK2 protein interaction inhibition | 360,000 tested, 0.38% active | CHO BLA complementation NOD2-RIPK2, CCF4 ratio | inhibition, % at 4.98 µM | O43353 | AID 624267; in the data active = inhibition above about 21%;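 also: 0% = vehicle only and 100% = reference blocker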
TLR4 MyD88 comp = blocks binding of human TLR4 to MyD88; HeLa CL3-4 TLR4/MyD88 BLA complementation, FRET ratio; inhibition, % at 8.4 µM; 200,000 tested, 0.18% active; in the data active = inhibition above about 25%;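 also: 0% = vehicle and 100% = reference inhibitor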
Bim-Mcl-1 = disrupts Bim peptide binding to human Mcl-1. Q07820. AID 1009. Bead-based flow cytometry, Bim peptide-Mcl-1 binding. inhibition, % at 10 µM. 190,000 tested, 0.1% active; in the data active = inhibition above about 40%;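 also: 0% = no compound tracer wells and 100% = peptide blocker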
TLR9-MyD88 inh = blocks human TLR9 binding to MyD88; Q9NR96+Q99836; CHO BLA complementation TLR9-MyD88, CCF4 FRET ratio; inhibition, % at 4.98 µM; 340,000 tested, 0.21% active; AID 504734;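 active = inhibition above the mean over all tested compounds plus 3 SD, cut at about 21% in these data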;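 also: 0% = DMSO only wells and 100% = clavulanate BLA inhibitor control wells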
Target sequence (Q99836 whole entry, looked up): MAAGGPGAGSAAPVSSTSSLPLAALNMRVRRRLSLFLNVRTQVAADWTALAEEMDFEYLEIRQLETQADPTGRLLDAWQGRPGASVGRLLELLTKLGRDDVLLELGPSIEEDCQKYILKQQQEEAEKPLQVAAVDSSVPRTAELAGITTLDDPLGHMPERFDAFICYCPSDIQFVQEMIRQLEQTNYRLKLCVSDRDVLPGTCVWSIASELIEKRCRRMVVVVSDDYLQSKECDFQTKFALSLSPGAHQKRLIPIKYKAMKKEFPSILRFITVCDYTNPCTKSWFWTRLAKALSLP
Target sequence (Q9NR96 whole entry, looked up): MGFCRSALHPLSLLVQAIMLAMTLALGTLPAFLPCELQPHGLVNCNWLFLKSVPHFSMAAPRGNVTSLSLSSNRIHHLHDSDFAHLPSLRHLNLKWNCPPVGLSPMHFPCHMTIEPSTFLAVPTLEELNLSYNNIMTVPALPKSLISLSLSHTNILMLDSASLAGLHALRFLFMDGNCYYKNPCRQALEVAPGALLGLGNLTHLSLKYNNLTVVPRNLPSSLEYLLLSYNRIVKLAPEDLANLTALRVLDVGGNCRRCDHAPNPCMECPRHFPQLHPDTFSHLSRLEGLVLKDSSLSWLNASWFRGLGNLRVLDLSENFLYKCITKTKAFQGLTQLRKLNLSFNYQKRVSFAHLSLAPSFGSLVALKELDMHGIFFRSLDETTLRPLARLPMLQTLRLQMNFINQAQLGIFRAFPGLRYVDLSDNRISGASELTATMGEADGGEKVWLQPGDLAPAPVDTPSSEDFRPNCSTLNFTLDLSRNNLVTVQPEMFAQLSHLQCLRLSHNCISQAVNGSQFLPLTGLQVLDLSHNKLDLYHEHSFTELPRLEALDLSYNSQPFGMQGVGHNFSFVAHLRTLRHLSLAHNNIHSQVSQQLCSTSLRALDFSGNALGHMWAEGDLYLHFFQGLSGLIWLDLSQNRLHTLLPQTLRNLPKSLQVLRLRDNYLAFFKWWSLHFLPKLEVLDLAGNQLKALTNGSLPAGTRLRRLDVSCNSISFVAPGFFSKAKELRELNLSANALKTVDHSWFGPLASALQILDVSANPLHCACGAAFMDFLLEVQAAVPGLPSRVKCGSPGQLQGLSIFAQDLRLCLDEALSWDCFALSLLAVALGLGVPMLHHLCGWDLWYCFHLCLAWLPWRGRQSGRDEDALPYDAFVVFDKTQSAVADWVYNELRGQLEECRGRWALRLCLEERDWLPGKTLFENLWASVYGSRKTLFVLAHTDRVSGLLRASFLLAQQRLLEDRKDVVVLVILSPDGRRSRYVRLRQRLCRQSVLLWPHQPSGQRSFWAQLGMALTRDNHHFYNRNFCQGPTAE
An asterisk follows results filed as active; x = not tested or not shown.

SMILES	Mcl1 Noxa PPI	Mcl1-Bid inh	NOD2 RIPK2 PPI	TLR4 MyD88 comp	Bim-Mcl-1	TLR9-MyD88 inh
Cc1ccc(NC(=O)Cn2c(O)c(N=NC(=O)c3cc4ccccc4cc3O)c3ccccc32)cc1	99*	80*	-4	-5	5	4
CCCCC[C@@H](/C=C/C1C(=O)C=C[C@H]1C/C=C\CCCC(=O)O)OC(C)=O (stereo partly drawn)	x	x	3	x	x	-8
Cc1cc(/C=N/NC(N)=S)c(C)n1-c1ccc(Cl)c(Cl)c1	-4	-117	5	-2	-1	7
Cc1cccc(CS(=O)(=O)c2nnc([C@H](Cc3ccccc3)NC(=O)OC(C)(C)C)o2)c1	9	-54	65*	5	-2	11
CCN1C(=O)[C@H]2[C@@H](c3ccc(C)cc3)N[C@]3(CCCN(Cc4cccn4C)C3=O)[C@H]2C1=O	x	x	-11	x	x	-2
Cc1cccc2nc(CSc3nc4ccc([N+](=O)[O-])cc4[nH]3)c(Br)n12	60*	-41	-8	-3	-4	-9
COc1cc(NCCC(=O)c2cccs2)c(OC)cc1Cl	86*	-28	4	-5	-1	1
COc1cccc(C(C2C(=O)CC(C)(C)CC2=O)C2C(=O)CC(C)(C)CC2=O)c1	x	x	-6	x	x	-20
Cc1ccc(Cl)cc1N1CCN(C(=O)CSc2ccsc2[N+](=O)[O-])CC1	55*	-16	-3	2	-8	9
COc1cccc(C(=O)Oc2c(CN3CCOCC3)cc(Cl)c3cccnc23)c1	-19	-41	-1	-19	-2	-1
CC(=Cc1ccccc1)C(=O)c1ccccc1	x	x	5	x	x	0
COc1ccc2c(=O)c3c(=O)n(Cc4ccco4)c(-c4ccco4)nc3oc2c1	70*	-3	8	-1	0	-3
CN(C(=O)OC(C)(C)C)c1ccc(-c2nc3ccccc3s2)cc1	x	x	-4	x	x	2
CCOc1cc(/C=N\Nc2nc(-c3ccc(C)cc3)c(NC(C)=O)s2)ccc1O	67*	-6	4	x	x	-8
Cc1cc(C)c(C(=O)/C=C/c2cccc3ccccc23)c(=O)[nH]1	40	-1	7	1	-1	15
COc1ccc(C(=O)/C=C/c2cc(OC)c(O)c(OC)c2)c(F)c1	55*	7	-1	7	-2	7
COc1ccccc1C(=O)N1CCC(N2CCN(c3ccccc3)CC2)CC1	-68	56*	0	x	x	-12
C#CCOCCOCCOCCNc1nc(N2CCN(C(=O)[C@H](Cc3cc4ccccc4[nH]3)n3cc(C(N)CC(C)C)nn3)CC2)nc(N2CCN(C(=O)[C@H](CCC(=O)O)n3cc(C(N)[C@H](C)CC)nn3)CC2)n1 (stereo partly drawn)	31	63*	-12	-12	-1	1
CCCOc1ccc(C(=O)Nc2ccc(N(C)C)cc2)cc1	81*	-27	-2	-1	4	-11
CCC(CC)NC(=O)CSc1ccc(S(=O)(=O)N2CCCCC2)cn1	x	x	-13	x	x	5
CCOC(=O)c1ccc(CNC(=O)Cn2nnc(-c3ccccc3)n2)o1	-5	-18	-4	-2	0	2
CCN(CC)c1ccc2cc(-c3nnc(-c4ccccc4)o3)c(=O)oc2c1	-2	6	12	8	-15	10
COc1ccc(-c2cc(C(=O)Nc3ccc(O)cc3)c3ccccc3n2)cc1OC	32	54*	-5	x	x	-1
CCOC(=O)c1sc(Nc2nc3cc4c(cc3s2)OCO4)cc1C	65*	29	-8	-10	x	15
C/C(=N/NC(=O)c1ccc(Cl)s1)c1ccc(NC(=O)COc2ccc(Cl)cc2)cc1	-69	55*	-4	0	-4	1
SMILES	Mcl1 Noxa PPI	Mcl1-Bid inh	NOD2 RIPK2 PPI	TLR4 MyD88 comp	Bim-Mcl-1	TLR9-MyD88 inh
COc1cccc(/C=C/C(=O)OCC(=O)Nc2ccc(Cl)c(S(=O)(=O)N(C)C)c2)c1OC	24	-7	-5	10	0	3
COc1ccccc1N1N=C(C(=O)c2ccccc2)C2C(=O)N(c3ccc(Br)cc3)C(=O)C21 (stereo not drawn)	-172	-24	-1	x	x	x
Cc1ccc(-c2nc3c(c(=O)[nH]c(=O)n3Cc3ccccc3)n2C)o1	97*	38	3	-9	0	7
CC1=Nc2cc(C(=O)O)ccc2Sc2ccc(Br)cc21	57*	44	0	7	-2	0
COc1ccc(C(=O)Oc2c(CN3CCOCC3)cc(Cl)c3cccnc23)cc1	27	54*	-14	-18	-1	-12
O=C(CN1CCN(c2ccc(O)cc2)CC1)Nc1cc(S(=O)(=O)N2CCCCC2)ccc1Cl	69*	-60	-1	-3	1	-3
CC(C)c1ccc(C(N)=S)cc1	68*	-31	3	-12	0	-5
O=C(NC1CCCCC1)C(CCc1ccccc1)n1c(=O)c(-c2ccccc2)nc2ccccc21 (stereo not drawn)	x	x	-15	x	x	x
COc1cc(C(=O)OCCN2CCCCC2)ccc1O	13	-67	-7	-3	-5	5
Cc1ccc(-c2nn(-c3ccccc3)cc2CO)o1	16	-28	3	0	-2	-9
O=S(=O)(c1ccc(NC(=S)NCc2cccnc2)cc1)N1CCCCC1	20	96*	-10	x	x	-7
Cc1nc2sc(C(c3cccs3)N3CCN(c4ccccc4)CC3)c(O)n2n1 (stereo not drawn)	x	x	2	-26	x	-14
CCCC[n+]1ccn(C2=C([O-])c3ccccc3C(=O)/C2=N\S(=O)(=O)c2ccccc2)c1	-6	-12	-8	3	-3	-7
CCOC(=O)c1cc2c(=O)n3ccccc3nc2n(Cc2ccco2)c1=NC(=O)c1cccnc1	51*	-71	-5	1	3	-7
CCc1ccc([C@@H]2CC(=O)[C@@H]3CN(S(=O)(=O)c4ccccc4C)[C@H](c4ccc(Cl)cc4)C[C@@H]3N2S(=O)(=O)c2ccc(C)cc2)cc1	x	x	8	x	x	x
COc1ccc(NC(=O)CCC(=O)c2cccs2)cc1Cl	x	x	7	x	x	-11
Cc1cc(C)n(CCC(=O)Nc2ccc3c(c2)OCCO3)n1	x	x	11	x	x	4
COc1ccc(OC)c(CCNC(=O)Cn2sc3nc(C)cc(C)c3c2=O)c1	56*	-19	x	3	-10	x
Cc1ccc(C(=O)Nc2ccc([N+](=O)[O-])cn2)o1	22	-4	-1	-6	0	-3
S=c1[nH]nc(-c2c[nH]c3ccccc23)o1	x	x	-9	x	x	9
CCOC(=O)C1=C(C)NC2=C(C(=O)CC(C)(C)C2)C1c1ccc(O)c(OCC)c1 (stereo not drawn)	1	-136	-4	x	x	-5
CCn1c(SCC(=O)N2CCOCC2)nc2oc3c(Cl)cc(Cl)cc3c(=O)c2c1=O	54*	-66	x	2	0	x
COc1ccc(NC(=O)CN(c2ccc(OC)cc2)S(=O)(=O)c2c(C)nn(C)c2C)cc1	x	x	-14	x	x	0
N#C/C(=C\c1ccc([N+](=O)[O-])o1)C(=O)Nc1ccc(F)cc1	65*	-51	4	11	1	12
Cc1ccc(CN(CC2CCCO2)C(=O)CN2C(=O)C(C(C)C)Oc3ccccc32)o1 (stereo not drawn)	-9	-53	-3	-5	1	-3
CC(/C=C/c1ccco1)=N\NC(=O)c1cc(C)[nH]n1	78*	-5	1	-6	-3	-2
COc1ccc(N(CC(=O)Nc2c(C)n(C)n(-c3ccccc3)c2=O)S(=O)(=O)c2ccc(C)cc2)cc1OC	x	x	-4	x	x	-4

Screening data as filed in PubChem BioAssay.
